Laboratory results from PubChem BioAssay (NCATS).
Inconclusive results are not listed. Active and inactive are the calls of the source. Calls come from the whole dose curve; as a rule, active = well fitted cell-killing curve with a large enough effect; inconclusive = small, poorly fitted or top-dose-only effect, or effect the other way; inactive = no such curve, though single readings can be large or run the other way.
Potency is the fitted concentration of half-maximal effect.

Assay: Quantitative High-Throughput drug screen in 47 multiple myeloma cell lines against the NCATS MIPE library collection: OPM1_PLB cell viability assay (AID 1918989); note: nearly all actives have a fitted effect of over 40% in size
Details: CellTiter-Glo, 48 h; series mostly up to 45.8 µM
Description: PI: Beverly A. Mock Ph.D.
Laboratory of Cancer Biology and Genetics,
Center for Cancer Research, National Cancer Institute,
National Institute of Health, Bethesda, Maryland
Drug resistance and disease progression are common in multiple myeloma (MM) patients, underscoring the need for new therapeutic combinations. […] We hypothesized that effective combinations would reduce MYC expression and enhance p16 activity. […] These preclinical data identify potentially useful drug combinations for evaluation in drug-resistant MM and reveal potential mechanisms of combined drug sensitivity.
Described herein is the primary MIPE qHTS used to cherrypick compounds. Validated compounds were then further tested for potential synergistic activiy.
[1] Peat TJ, Gaikwad SM, Dubois W, Gyabaah-Kessie N, Zhang S, Gorjifard S, Phyo Z, Andres M, Hughitt VK, Simpson RM, Miller MA, Girvin AT, Taylor A, Williams D, D'Antonio N, Zhang Y, Rajagopalan A, Flietner E, Wilson K, Zhang X, Shinn P, Klumpp-Thomas C, McKnight C, Itkin Z, Chen L, Kazandijian D, Zhang J, Michalowski AM, Simmons JK, Keats J, Thomas CJ, Mock BA. Drug combinations identified by high-throughput screening promote cell cycle transition and upregulate Smad pathways in myeloma. Cancer Lett. 2023 Aug 1;568:216284. doi: 10.1016/j.canlet.2023.216284. Epub 2023 Jun 24. PMID: 37356470; PMCID: PMC10408729.
SEQUENCE No. (e.g., 1, 2, 3, etc.); […] (e.g., Cells, Incubation, Reagent, etc.); VALUE and DESCRIPTION.
1; Cells; 5 uL; white, solid bottom 1536-well Greiner assay plate.
2; Compounds; 23 nL; Kalypsis pin tool (Wako USA) equipped with a 1536-well pin head to transfer to the assay plates.
3; Incubation; 48 hours; 37C incubation.
4; Reagent;5uL; CellTiter Glo (Promega).
5; Detector; 425V; Luminescence; Viewlux PerkinElmer.
NOTES (numbers refer to Sequence numbers above)
1. The cell-based screening methods employed in this study were like those previously published. Briefly, the corresponding myeloma cell lines were screened in 1,536-well plates with 500 cells, 5-uL per well for inhibition of cell viability (assessed by measuring ATP levels with CellTiterGlo).
2. NCATS MIPE 4.0 library of approved and investigational drugs were added using the Kalypsis pin tool. Wells treated with DMSO only for 100% viability and media only for 0% viability were used as controls.
3. The assay plates were covered and incubated for 48 hours in a 37C, 5% CO2 incubator with controlled humidity.
4. After 48 hours, CellTilter-GloTM luminescent substrate mix (Promega) reagent was added to the assay plate and plates we incubated for 5 min at room temperature.
5. Signal was measured as median relative luminescence units on a ViewLux (PerkinElmer) multiplate reader.
[1] Heske CM, Davis MI, Baumgart JT, Wilson K, Gormally MV, Chen L, Zhang X, Ceribelli M, Duveau DY, Guha R, Ferrer M, Arnaldez FI, Ji J, Tran HL, Zhang Y, Mendoza A, Helman LJ, Thomas CJ. Matrix Screen Identifies Synergistic Combination of PARP Inhibitors and Nicotinamide Phosphoribosyltransferase (NAMPT) Inhibitors in Ewing Sarcoma. Clin Cancer Res. 2017 Dec 1;23(23):7301-7311. doi: 10.1158/1078-0432.CCR-17-1121. Epub 2017 Sep 12. PMID: 28899971; PMCID: PMC6636827.
With `CC[C@H](CC#N)OC(=O)N[C@@H](C)c1cccc(NC(=O)Nc2ccc(-c3cnco3)c(OC)c2)c1` the Potency was 13.2 µM (active).
With `COC(=O)N1CCN(Cc2cccc(NC(=O)Nc3ccc(C)nc3)c2F)CC1` the Potency was “inactive”.
In the case of `CN1CCc2c(n(Cc3ccc(C(=O)NO)cc3)c3ccccc23)C1`, the Potency is reported as 16.6 µM (active).
In the case of `Cc1ccccc1C(=O)c1ccc(Nc2ccc(Br)cc2N)cc1Cl`, the Potency is reported as 16.6 µM (active).
For `C#C[C@]1(O)CC[C@H]2[C@H]3CCc4cc(OC)ccc4[C@H]3CC[C@@]21C`, the Potency was 16.6 µM (active).
In the case of `COC1CCC(C(=O)c2ccc3nc4c(cc3c2)CCCO4)CC1` (stereo not given), the Potency is reported as 14.8 µM (active).
With `NC[C@H]1O[C@H](O[C@@H]2[C@@H](O)[C@@H](O[C@H]3O[C@H](CO)[C@@H](O)[C@H](N)[C@@H]3O)[C@H](N)C[C@@H]2N)[C@H](O)[C@@H](O)[C@H]1O` the Potency was “inactive”.
In the case of `O=C(c1ccc(F)c(F)c1Nc1ccc(I)cc1F)N1CC(O)([C@H]2CCCCN2)C1`, the Potency is reported as 11.8 µM (active).
For `O=S(=O)(O)c1ccc2cc(N=Nc3cc(S(=O)(=O)O)c4cccnc4c3O)ccc2c1`, the Potency was 13.2 µM (active).
For `COc1c(C)c2c(c(O)c1CC=C(C)CCC(=O)O)C(=O)OC2`, the Potency was 11.8 µM (active).
For `COc1ccc(-c2ccc3ncc4c(c3c2)n(-c2ccc(N3CCNCC3)c(C(F)(F)F)c2)c(=O)n4C)cn1`, the Potency was “inactive”.
With `CC[C@H](NC(=O)[C@H](C)NC)C(=O)N1C[C@@H](O)C[C@H]1Cc1c(-c2[nH]c3cc(F)ccc3c2C[C@H]2C[C@H](O)CN2C(=O)[C@H](CC)NC(=O)[C@H](C)NC)[nH]c2cc(F)ccc12` the Potency was 13.2 µM (active).
With `CC(C)=CCCC(C)=CCCC(C)=CCCC(C)=CCCC(C)=CCCC(C)=CCCC(C)=CCCC(C)=CCCC(C)=CCO` the Potency was “inactive”.
For `Cc1cccc(-c2[nH]c(C(C)(C)C)nc2-c2ccc3c(c2)OCO3)n1`, the Potency was 1.87 µM (active).
In the case of `NC(=O)c1nnn(Cc2cc(Cl)c(C(=O)c3ccc(Cl)cc3)c(Cl)c2)c1N`, the Potency is reported as 16.6 µM (active).
In the case of `COc1ccc2cc1Oc1ccc(cc1)C[C@H]1c3cc(c(OC)cc3CCN1C)Oc1c(OC)c(OC)cc3c1[C@H](C2)N(C)CC3`, the Potency is reported as 18.7 µM (active).
For `Cc1cnc(Nc2cccc(CN3CCOCC3)c2)nc1Nc1cccc(S(=O)(=O)NC(C)(C)C)c1`, the Potency was 1.48 µM (active).
In the case of `CCCCn1c(=O)n(Cc2ccccc2F)c(=O)c2[nH]c(Cc3ccc(NC(C)=O)cc3)nc21`, the Potency is reported as “inactive”.
With `Nc1[nH]nc2nnc(-c3c(-c4ccccc4)nn4ccccc34)cc12` the Potency was 5.26 µM (active).
For `CC(C)(OCc1nn(Cc2ccccc2)c2ccccc12)C(=O)O`, the Potency was “inactive”.
With `CCOC(=O)c1c(CSc2ccccc2)n(C)c2cc(Br)c(O)c(CN(C)C)c12` the Potency was 5.26 µM (active).
With `Cc1cc(NC(=O)Nc2ccc(N(C)C)cc2)c2cc(F)cc(F)c2n1` the Potency was “inactive”.
In the case of `Cc1cn([C@@H]2C[C@@H](O)[C@H](CO)O2)c(=O)[nH]c1=O`, the Potency is reported as “inactive”.
For `O=C(O)c1nc(=O)[nH]c(=O)[nH]1`, the Potency was “inactive”.
In the case of `O=C(Nc1ccc(OC(F)(F)F)cc1)c1sccc1NCc1ccnc2ccccc12`, the Potency is reported as 20.9 µM (active).
In the case of `CC(C)n1c(C=C[C@H](O)C[C@H](O)CC(=O)O)c(-c2ccc(F)cc2)c2ccccc21`, the Potency is reported as 5.26 µM (active).
In the case of `CC[C@@H]([C@H](C)O)n1ncn(-c2ccc(N3CCN(c4ccc(OCC5CO[C@@](Cn6cncn6)(c6ccc(F)cc6F)C5)cc4)CC3)cc2)c1=O` (stereo not given in full), the Potency is reported as “inactive”.
In the case of `Cc1cc(OCCCS(C)(=O)=O)cc(C)c1-c1cccc(COc2ccc3c(c2)OC[C@H]3CC(=O)O)c1`, the Potency is reported as 18.7 µM (active).
With `C[C@@]1(C(=O)Nc2ccc(F)nc2)CCCN1c1nc(Nc2cc(C3CC3)[nH]n2)c2cccn2n1` the Potency was 1.66 µM (active).
For `N#CC(=C1Nc2ccccc2S1)c1ccnc(OCc2ccc(CN3CCOCC3)cc2)n1`, the Potency was 16.6 µM (active).
With `CC1(C)OC2CC3C4CC(F)C5=CC(=O)C=CC5(C)C4C(O)CC3(C)[C@]2(C(=O)CO)O1` (stereo not given in full) the Potency was “inactive”.
For `O=c1[nH]c(=O)n([C@H]2C[C@@H](O)[C@@H](CO)O2)cc1C(F)(F)F`, the Potency was “inactive”.
For `CN(C)N=Nc1nc[nH]c1C(N)=O`, the Potency was 4.18 µM (active).
With `O=C(C=Cc1ccc(O)cc1)c1ccc(O)cc1O` the Potency was 20.9 µM (active).
In the case of `CN1CC(=O)N2C(Cc3c([nH]c4ccccc34)[C@H]2c2ccc3c(c2)OCO3)C1=O` (stereo not given in full), the Potency is reported as “inactive”.
With `COc1ccc2nc3cc(Cl)ccc3c(Nc3cc(CN4CCCC4)c(O)c(CN4CCCC4)c3)c2n1` the Potency was 23.5 µM (active).
With `CC(C)c1onc(-c2c(Cl)cccc2Cl)c1COc1ccc(C=Cc2cccc(C(=O)O)c2)c(Cl)c1` the Potency was “inactive”.
With `CCC[C@H](Nc1nc(-c2ccc(NC(=O)NCC)c(OC)c2)ncc1C)c1cccnc1` the Potency was 0.001 µM (active).
With `Cn1c(=O)c(-c2c(Cl)cccc2Cl)cc2cnc(Nc3cccc(C(=O)O)c3)nc21` the Potency was “inactive”.
For `C[C@H]1COC2=C1C(=O)C(=O)c1c2ccc2c1CCCC2(C)C`, the Potency was 20.9 µM (active).
